Consider 17 molecules from PubChem BioAssay (EPA / NIEHS).

“And” between values parts separate entries of the source, which are not always exact repeats. Identical values can stand only once. A structure can be active in one record and inactive in another. The source made the active and inactive calls. Rule for the calls: active = hit-call score of the fitted dose curve at least 0.9, where 1 is the maximum; inactive = score below 0.9.

Read-out in test [1]: Urokinase-type plasminogen activator receptor (uPAR), PLAUR (gene 5329)
The test can be described thus: BSK_4H_uPAR: BioMAP Diversity Plus: 4H Assay for Urokinase-type plasminogen activator receptor (uPAR) Biomarker Activity (AID 2283030). The note with it: primary human endothelial cells (HUVEC); actives raise or lower the signal. The gist of the method:
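Primary human umbilical vein endothelial cells were exposed to chemical for 24 h before cell-surface uPAR was quantified by ELISA. Activity was fitted bidirectionally against the DMSO negative control baseline.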

Read-out in test [2]: Vascular endothelial growth factor receptor 2 (Homo sapiens) (UniProt P35968)
As to the kind of experiment: BSK_4H_VEGFRII: BioMAP Diversity Plus: 4H Assay for Vascular endothelial growth factor receptor 2 (VEGFR2) Biomarker Activity (AID 2283031).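 For AC50: cell-surface VEGFR2 protein level quantified by ELISA.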 The note with it: primary human endothelial cells (HUVEC); actives raise or lower the signal. The gist of the method:
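Primary human umbilical vein endothelial cells in the BioMAP 4H system were dosed with test chemical, and 24 h later VEGFRII was measured by ELISA. Activity was fitted bidirectionally against DMSO as negative control and baseline.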

Read-out in test [3]: Human Leukocyte Antigen - DR isotype (HLADR), HLA-DRA (gene 3122)
The test can be described thus: BSK_BE3C_HLADR: BioMAP Diversity Plus: BE3C Assay for Human Leukocyte Antigen - DR isotype (HLADR) Biomarker Activity (AID 2283032). The note with it: primary human bronchial epithelial cells; actives raise or lower the signal. Put shortly:
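Human primary bronchial epithelial cells in the BE3C system were exposed to chemicals for 24 h, after which HLA-DR levels were quantified by ELISA. Activity was fitted bidirectionally, gain or loss of signal, against DMSO as negative control and baseline.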

Read-out in test [4]: Vascular cell adhesion molecule 1 (VCAM1), VCAM1 (gene 7412)
As to the kind of experiment: BSK_4H_VCAM1: BioMAP Diversity Plus: 4H Assay for Vascular cell adhesion molecule 1 (VCAM1) Biomarker Activity (AID 2283033).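 For outcome: cell-surface VCAM-1 protein measured by ELISA.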 The note with it: primary human endothelial cells (HUVEC); actives raise or lower the signal. The gist of the method: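 Primary human umbilical vein endothelial cells were exposed to chemicals for 24 h, after which VCAM-1 was quantified by ELISA. Responses were fitted bidirectionally against DMSO as negative control and activity baseline.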

Read-out in test [5]: Interferon-gamma inducible Protein 10 (IP10), CXCL10 (gene 3627)
The test can be described thus: BSK_BE3C_IP10: BioMAP Diversity Plus: BE3C Assay for Interferon-gamma inducible Protein 10 (IP10) Biomarker Activity (AID 2283034). The note with it: primary human bronchial epithelial cells; actives raise or lower the signal. The gist of the method: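 Human primary bronchial epithelial cells were exposed to chemicals for 24 hours, after which IP-10 levels were measured by ELISA. Data were fitted bidirectionally against DMSO, which served as the negative control and activity baseline.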

Read-out in test [6]: Monokine induced gamma interferon (MIG), CXCL9 (gene 4283)
As to the kind of experiment: BSK_BE3C_MIG: BioMAP Diversity Plus: BE3C Assay for Monokine induced gamma interferon (MIG) Biomarker Activity (AID 2283035). As to conditions: primary human bronchial epithelial cells; actives raise or lower the signal. Put shortly: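 Primary human bronchial epithelial cells treated for 24 h; MIG levels measured by ELISA, fitted bidirectionally versus DMSO. Parallel SRB total-protein staining assessed cytotoxicity.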

Read-out in test [7]: Plasminogen activator inhibitor-1 (PAI1), SERPINE1 (gene 5054)
The test can be described thus: BSK_BE3C_PAI1: BioMAP Diversity Plus: BE3C Assay for Plasminogen activator inhibitor-1 (PAI1) Biomarker Activity (AID 2283037). The note with it: primary human bronchial epithelial cells; actives raise or lower the signal. The gist of the method:
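Human primary bronchial epithelial cells were exposed to chemical for 24 h, then PAI-1 was quantified by ELISA. Activity was fitted bidirectionally relative to the DMSO negative control baseline.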

Read-out in test [8]: urokinase plasminogen activator (uPA), PLAU (gene 5328)
The test can be described thus: BSK_BE3C_uPA: BioMAP Diversity Plus: BE3C Assay for urokinase plasminogen activator (uPA) Biomarker Activity (AID 2283038).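 For outcome: uPA protein level quantified by ELISA in cell cultures; uPA read one day after compound addition.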 As to conditions: primary human bronchial epithelial cells; actives raise or lower the signal. Put shortly: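 Human primary bronchial epithelial cells were exposed to chemical for 24 h, then uPA levels were measured by ELISA. Responses were fitted bidirectionally against DMSO as negative control and baseline. Parallel SRB staining of total protein gauged overt cytotoxicity.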

Read-out in test [9]: Urokinase-type plasminogen activator receptor (uPAR), PLAUR (gene 5329)
As to the kind of experiment: BSK_BE3C_uPAR: BioMAP Diversity Plus: BE3C Assay for Urokinase-type plasminogen activator receptor (uPAR) Biomarker Activity (AID 2283039).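 For outcome: cells exposed to compound for one day before measurement.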 As to conditions: primary human bronchial epithelial cells; actives raise or lower the signal. Put shortly: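 Primary human bronchial epithelial cells were dosed with chemical and harvested 24 h later; uPAR was quantified by ELISA. Activity was fitted bidirectionally against DMSO as negative control and baseline.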

Read-out in test [10]: Transforming growth factor beta 1 (TGFb1), TGFB1 (gene 7040)
As to the kind of experiment: BSK_BE3C_TGFb1: BioMAP Diversity Plus: BE3C Assay for Transforming growth factor beta 1 (TGFb1) Biomarker Activity (AID 2283036). The note with it: primary human bronchial epithelial cells; actives raise or lower the signal. The gist of the method: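 Human primary bronchial epithelial cells (BE3C system) were dosed with chemical and TGF-b1 levels measured by ELISA at 24 h. Activity was fitted bidirectionally relative to DMSO negative control as baseline.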

Regarding `O=C(O)C(F)(F)C(F)(F)C(F)(F)C(F)(F)C(F)(F)C(F)(F)C(F)(F)C(F)(F)C(F)(F)C(F)(F)C(F)(F)C(F)(F)F`, the result in [1], in test [3], in test [5], in test [6], in [7] and in test [8] was inactive. Besides, the outcome in test [9] was inactive. Besides, the AC50 – broadly, the concentration at which the activity in the assay is half-maximal – in test [2] was 22 µM (active) and 11.1 µM (active); in [4], 3.66 µM (active) and 1.18 µM (active).

As to `O=C(Cl)C(F)(F)C(F)(F)C(F)(F)C(F)(F)C(F)(F)C(F)(F)C(F)(F)C(F)(F)F`, the result in test [1], in test [2], in test [4] and in test [7] was inactive. Also, the AC50 is 30 µM (active) in test [2]; 50 µM (active) and 48.6 µM (active) and 50.7 µM (active) in test [3]; 39.8 µM (active) and 36.6 µM (active) and 44.6 µM (active) in [5]; 55.3 µM (active) and 46.6 µM (active) and 46.1 µM (active) in [6]; 51.7 µM (active) and 48.2 µM (active) and 47.1 µM (active) in [8]; 47.8 µM (active) and 53.7 µM (active) and 48.4 µM (active) in test [9].

Consider `OCC(F)(F)C(F)(F)C(F)(F)C(F)(F)C(F)(F)C(F)(F)F`, for which the AC50 in [1] was 47.8 µM (active); in test [3], 41.7 µM (active); in test [6], 45.1 µM (active) and 54.8 µM (active). The result in test [1], in [2], in test [3], in [4], in test [5] and in test [7] was inactive. For the same molecule, the outcome in test [8] and in test [9] was inactive.

For `O=C(O)C(F)(F)C(F)(F)C(F)(F)C(F)(F)C(F)(F)C(F)(F)C(F)(F)C(F)(F)Cl`, the outcome in test [1], in test [2] and in test [4] was inactive. Also, the AC50 was 18.2 µM (active) and 17.6 µM (active) in test [3]; 56.8 µM (active) in test [4]; 18.3 µM (active) and 17.9 µM (active) in test [5]; 46.6 µM (active) and 46.5 µM (active) in test [6]; 18 µM (active) and 12.2 µM (active) in test [7]; 45.7 µM (active) and 45.8 µM (active) in [8]. Besides, the AC50 in [9] is 48.6 µM (active) and 44.4 µM (active).

For the molecule `FC(F)(F)C(F)(F)C(F)(F)CI`, the result in [1], in [2], in [3], in test [4], in test [5] and in test [6] was inactive. The result in [7], in test [8] and in test [9] was inactive.

In the case of `C=CC(=O)OCC(F)(F)C(F)(F)C(F)(F)C(F)(F)COC(=O)C=C`, the AC50 in test [1] was 57.8 µM (active) and 55.1 µM (active); in test [2] it was 9.64 µM (active); in test [3] it was 40.4 µM (active) and 42.4 µM (active); in test [4], 25.5 µM (active) and 24 µM (active); in test [5], 45.1 µM (active) and 45.8 µM (active); in test [6], 44.1 µM (active) and 46.5 µM (active). The AC50 was 8.4 µM (active) and 8.81 µM (active) in test [8]; 21.5 µM (active) in [9]. Also, the outcome in test [2], in test [7] and in [9] was inactive.

As for `FC(F)(I)C(F)(F)C(F)(F)C(F)(F)I`, the AC50 in test [1] was 50.3 µM (active) and 57.1 µM (active); in test [2], 18.7 µM (active) and 45.2 µM (active); in [3] it was 49.2 µM (active) and 46.2 µM (active) and 46.8 µM (active); in test [4], 22.9 µM (active) and 53.8 µM (active) and 54.1 µM (active); in test [5] it was 58.2 µM (active) and 46.9 µM (active) and 54.8 µM (active); in test [6], 48.9 µM (active). The AC50 in [7] was 50.8 µM (active); in test [9], 51.1 µM (active) and 47.9 µM (active). For the same molecule, the outcome in test [1], in test [2], in test [6], in test [7], in test [8] and in [9] was inactive.

As for `CS(C)(=O)=O`, the result in test [1], in test [2], in [3], in [4], in [5] and in [6] was inactive. For the same molecule, the result in [10], in test [7], in test [8] and in [9] was inactive.

As for `O[Si](c1ccccc1)(c1ccccc1)c1ccccc1`, the AC50 in [1] was 4.82 µM (active); in test [2], 29.5 µM (active); in test [4], 14.8 µM (active); in test [7], 8.71 µM (active). The outcome in test [3], in [5], in test [6], in test [10], in test [8] and in test [9] was inactive.

Consider `CCCCOCCOCCOC(=O)CCCCC(=O)OCCOCCOCCCC`, for which the outcome in test [1], in [2], in test [3], in test [4], in test [5] and in test [6] was inactive. Further, the outcome in [10], in test [7], in test [8] and in test [9] was inactive.

`CC(CCl)OP(=O)(OC(C)CCl)OC(C)CCl` (centres undefined): the outcome in test [1], in test [2], in test [3], in test [4], in test [5] and in [6] was inactive. Also, the outcome in [10], in [7], in [8] and in [9] was inactive.

In the case of `C=C(C)C(=O)OCC(F)(F)C(F)(F)C(F)(F)F`, the outcome in test [1], in [2], in [3], in test [4], in [5] and in test [6] was inactive. The result in [7], in [8] and in test [9] was inactive.

Take `Nc1ccc([N+](=O)[O-])cc1O`: the outcome in [1], in [2], in test [3], in [4], in test [5] and in test [6] was inactive. The result in test [10], in test [7] and in test [8] was inactive. For the same molecule, the AC50 in test [9] is 20 µM (active).

Regarding `O=P(O)(O)OCCC(F)(F)C(F)(F)C(F)(F)C(F)(F)C(F)(F)C(F)(F)F`, the result in test [1], in test [2], in test [3], in [4], in test [5] and in [6] was inactive. In addition, the result in test [7], in test [8] and in test [9] was inactive. Also, the AC50 in [4] was 6.01 µM (active).

As for `CCCCCCC(C)OC(=O)CCCCC(=O)OC(C)CCCCCC` (centres undefined), the outcome in [1], in [2], in test [3], in test [4], in [5] and in [6] was inactive. Further, the result in test [10], in [7], in test [8] and in [9] was inactive.

As for `N=C(N)C(F)(F)C(F)(F)C(F)(F)C(F)(F)C(F)(F)C(F)(F)C(F)(F)F`, the outcome in test [1], in test [2], in test [3], in [5], in [6] and in test [7] was inactive. For the same molecule, the result in test [8] and in test [9] was inactive. For the same molecule, the AC50 in test [3] was 43.1 µM (active); in test [4], 21.1 µM (active) and 44.1 µM (active); in test [5], 48.6 µM (active).

For `CCN(CC)c1ccc2c(C)cc(=O)oc2c1`, the outcome in test [1], in [2], in test [3], in test [4], in test [5] and in test [6] was inactive. The result in test [10], in test [7], in test [8] and in test [9] was inactive.
